This is part of a sample that, as a whole, favours compounds with a hit. Of some 83,000 tested, about 20% had one in any assay.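 Single-dose data. Exposure time 48 hours. Values below 10 considered active.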 Activity calls are given as the source filed them.
Tests used:
Test in all cases: NCI-60 one-dose screen, 48 h (100 = growth as untreated, 0 = no growth, -100 = all killed)
Settings in all cases: 10 µM unless noted
[1] = test system: NCI-H23 lung
[2] = test system: NCI-H226 lung
[3] = test system: NCI-H322M lung
[4] = test system: HOP-62 NSCLC
[5] = test system: NCI-H460 lung
[6] = test system: HOP-92 NSCLC
[7] = test system: NCI-H522 lung
[8] = test system: A549/ATCC NSCLC
[9] = test system: 786-0 renal
[10] = test system: COLO 205 colon
[11] = test system: DU-145 prostate
[12] = test system: K-562 leukemia
[13] = test system: MALME-3M melanoma
[14] = test system: MDA-MB-231 breast
[15] = test system: RXF 393 renal
[16] = test system: SF-268 CNS
[17] = test system: SF-295 CNS
[18] = test system: SF-539 CNS
[19] = test system: UACC-257 melanoma
[20] = test system: M14 melanoma

Measured: growth

CC(=O)Nc1nc(C)c(-c2csc(Nc3ccccc3)n2)s1
active: [7] 9.26% | [15] 6.02%
inactive: [1] 35.2% | [2] 19.4% | [3] 27.6% | [4] 42.8% | [5] 21.8% | [6] 24.6% | [8] 44.3% | [9] 25.7% | [10] 38% | [11] 30% | [12] 24.8% | [13] 13% | [14] 33% | [16] 46.7% | [17] 11.9% | [18] 15.9% | [19] 50.7% | [20] 35.3%

Cn1cc(-c2nnc(N)nc2-c2c[nH]c3ccc(Br)cc23)c2cc(Br)ccc21
inactive: [1] 98.3% | [2] 112% | [3] 104% | [4] 106% | [5] 107% | [6] 111% | [7] 85.7% | [8] 104% | [9] 89.5% | [10] 116% | [11] 109% | [12] 105% | [13] 108% | [14] 98.7% | [15] 93.1% | [16] 106% | [17] 100% | [18] 102% | [19] 108% | [20] 102%

O=C(CCCCCCN1CC(=O)N2[C@@H](c3cccs3)c3[nH]c4ccccc4c3C[C@H]2C1=O)NO
inactive: [1] 94.1% | [2] 107% | [3] 79.8% | [4] 91.2% | [5] 77.2% | [6] 69% | [7] 44.7% | [8] 98.9% | [9] 103% | [10] 93.1% | [11] 90.2% | [12] 64.7% | [13] 27.2% | [14] 93.7% | [15] 89.3% | [16] 101% | [17] 96.9% | [18] 73.8% | [19] 66.9% | [20] 84.3%

Cn1cc(-c2nn3cc(-c4ccncc4)nc3s2)c2cc(Br)ccc21
inactive: [1] 63.1% | [2] 83.5% | [3] 81.3% | [4] 71.6% | [5] 54.9% | [7] 79.4% | [8] 66.4% | [9] 84.6% | [10] 46.5% | [11] 75.1% | [13] 56.8% | [14] 78.5% | [15] 65.4% | [16] 68.8% | [17] 38.5% | [18] 80.4% | [19] 98.3% | [20] 52%
active: [6] -0.882% | [12] 4.34%

C[C@@H]1OCC2(CCN(c3cnc(C(=O)Nc4cc(F)cc5cccnc45)cn3)CC2)[C@@H]1N
inactive: [1] 82.2% | [2] 78.6% | [3] 85.3% | [4] 83.8% | [5] 93.5% | [6] 45.7% | [7] 34.8% | [8] 82.2% | [9] 71.3% | [11] 77% | [13] 53.1% | [14] 38.9% | [15] 65.4% | [16] 78.9% | [17] 90.8% | [18] 71.7% | [19] 102% | [20] 81.5%
active: [10] 9.27% | [12] 8.84%

CC(=O)c1c([Si](C)(C)C)c2cc(C#N)ccn2c1C(=O)c1ccc(Br)cc1
inactive: [1] 84.1% | [2] 76.9% | [3] 85.3% | [4] 88.3% | [5] 95.5% | [6] 81.9% | [7] 70.5% | [8] 90.3% | [9] 76.5% | [10] 104% | [11] 99.9% | [12] 82.4% | [13] 92.9% | [14] 85.4% | [15] 78.5% | [16] 79.1% | [17] 90.9% | [18] 95.5% | [19] 101% | [20] 97.4%

CC(C)(C)Nc1nc2c(OCCc3ccccc3)cccn2c1-c1cccc(Oc2ccccc2)c1
inactive: [1] 11.1% | [2] 15.2% | [3] 15.8% | [4] 11.1% | [8] 16.3% | [11] 25.5% | [12] 15.7% | [14] 17.7% | [16] 32.4% | [20] 18%
active: [5] 8.14% | [6] -12.8% | [7] -26.1% | [9] 8.48% | [10] -93.8% | [13] 0.427% | [15] -8.9% | [17] 6.47% | [18] -0.94% | [19] 6.07%

Brc1ccc2[nH]cc(-c3nn4cc(-c5nccs5)nc4s3)c2c1
inactive: [1] 31.2% | [2] 50.5% | [3] 51.5% | [4] 12.8% | [7] 67.6% | [10] 11% | [11] 20.8% | [12] 13.1% | [16] 31.7% | [17] 37.1% | [18] 29.7% | [19] 56.8% | [20] 13.3%
active: [5] -45.3% | [6] -28.1% | [8] 4.76% | [9] -74.5% | [13] -7.45% | [14] -13.5% | [15] -46.4%

CC(C)=CCC[C@](C)(O)[C@H]1CC[C@]2(C)[C@@H]1CC[C@@H]1[C@@]3(C)CC[C@H](N)C(C)(C)[C@@H]3CC[C@]12C
active: [10] -31.4% | [12] -41.2%
inactive: [1] 76.5% | [2] 93.1% | [3] 111% | [4] 97.9% | [5] 27.4% | [6] 76.3% | [7] 96.8% | [8] 67.3% | [9] 61.9% | [11] 72.2% | [13] 107% | [14] 85.4% | [15] 53.2% | [16] 86% | [17] 93.2% | [18] 87.9% | [19] 94% | [20] 92.9%

CCOC(=O)c1c(NC(=O)c2ccc(C(F)(F)F)cc2)sc2c3c(ccc12)OCN(C)C3
active: [4] -53.2% | [5] -17.8% | [7] -60.3% | [8] -37.9% | [10] -22% | [12] -28.3% | [15] -70% | [18] -73.1%
inactive: [1] 85.6% | [2] 97% | [3] 73.4% | [6] 14.5% | [9] 30.8% | [11] 21.6% | [13] 72.6% | [14] 10.9% | [16] 63.6% | [17] 66.2% | [19] 71.6% | [20] 30.1%

COc1ccc([C@@H]2C(=O)N(c3cc(OC)c(OC)c(OC)c3)[C@H]2c2ccc(OC)c(O)c2)cc1
active: [5] 4.83% | [7] -39.4% | [9] 6.33% | [10] -79.3% | [18] 5.74%
inactive: [1] 28.9% | [2] 60.2% | [3] 42.7% | [4] 31.3% | [6] 25.1% | [8] 29% | [11] 10.9% | [12] 12.7% | [13] 69.5% | [14] 28.8% | [15] 16.7% | [16] 25.2% | [17] 17.9% | [19] 56.6% | [20] 12.6%

CCOC(=O)c1cccc(NC2=C(Cl)C(=O)c3nc(C)ccc3C2=O)c1
inactive: [1] 65.2% | [2] 89.5% | [3] 104% | [4] 112% | [5] 100% | [6] 108% | [7] 88.4% | [8] 101% | [9] 103% | [10] 120% | [11] 108% | [12] 15.6% | [13] 96.3% | [14] 89.8% | [15] 97.8% | [16] 96.2% | [17] 113% | [18] 104% | [19] 82% | [20] 96.4%

COc1ccc(C(=NNS(=O)(=O)c2ccc(C)cc2)c2ccccc2)cc1OC
inactive: [1] 99.5% | [2] 99.5% | [3] 92.9% | [4] 102% | [5] 105% | [6] 90.4% | [7] 92.4% | [8] 96.1% | [9] 99.1% | [10] 111% | [11] 103% | [12] 94.3% | [13] 87.7% | [14] 91.2% | [15] 105% | [16] 95.5% | [17] 87.7% | [18] 105% | [19] 96.5% | [20] 102%

CCOC(=O)C1=C(C)NC(C)=C(C(=O)OC(C)C)C1c1cccc(C#N)c1 (stereo not given)
inactive: [1] 96.7% | [2] 98.1% | [3] 100% | [4] 101% | [5] 101% | [6] 114% | [7] 92.7% | [8] 100% | [9] 90.6% | [10] 114% | [11] 104% | [12] 93.9% | [13] 97.2% | [14] 95.2% | [15] 90.8% | [16] 96.9% | [17] 106% | [18] 104% | [19] 104% | [20] 105%

NNc1nnc2nc(Nc3ccccc3)nc(Nc3ccc(S(N)(=O)=O)cc3)n12
inactive: [1] 102% | [2] 105% | [3] 102% | [4] 111% | [5] 101% | [6] 119% | [7] 101% | [8] 105% | [9] 110% | [10] 105% | [11] 112% | [12] 101% | [13] 101% | [14] 95.8% | [15] 101% | [16] 107% | [17] 106% | [18] 96.5% | [19] 106% | [20] 108%

CC(Nc1ncnc2ccc(-c3cnc4cnccn34)cc12)c1ccccc1 (stereo not given)
inactive: [1] 54.8% | [2] 46.9% | [3] 26.4% | [4] 68.8% | [5] 61% | [6] 27.1% | [7] 27.3% | [8] 37.6% | [9] 47.9% | [10] 81% | [11] 37.4% | [12] 48.3% | [13] 58% | [14] 64.3% | [15] 46.6% | [16] 67.7% | [17] 50.5% | [18] 66% | [19] 75.4% | [20] 77.8%

Source: PubChem BioAssay (NCI)
